This passage reports growth results from PubChem BioAssay (NCI).

Test systems include DU-145 prostate; K-562 leukemia; MALME-3M melanoma; MDA-MB-231 breast; RXF 393 renal; SF-268 CNS; SF-295 CNS; SF-539 CNS; UACC-257 melanoma; M14 melanoma; HCT-15 colon; HT29 colon; SNB-75 CNS; SNB-19 CNS; U251 CNS; PC-3 prostate; SK-MEL-5 melanoma; UACC-62 melanoma; SK-MEL-28 melanoma.
Assay in all cases: NCI-60 one-dose screen, 48 h (100 = growth as untreated, 0 = no growth, -100 = all killed)
What all share (details): 10 µM unless noted

The panel holds about 83,000 compounds, 20% with a hit somewhere; the sample as a whole holds those more often.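 Compound tested at a single concentration for 48 hours in 96-well plates; a percent growth value below 10 was scored as active.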 Unmarked numbers belong to inactive results. The source made the active and inactive calls.

As for `CCOC(=O)C1=C(N)N(c2ccccc2)C2=C(C(=O)CC(C)(C)C2)C1c1ccccc1Cl` (configuration not stated), the growth with DU-145 prostate is 88.2%; with K-562 leukemia it was 41.5%; with MALME-3M melanoma, 89.3%; with MDA-MB-231 breast, 84.8%; with RXF 393 renal, 78.2%; in the assay with SF-268 CNS, 80%. Further, the growth is 75% with SF-295 CNS; 100% in the assay with SF-539 CNS; 72.5% with UACC-257 melanoma; 50.8% in the assay with M14 melanoma; 49.1% in the assay with HCT-15 colon; 55% in the assay with HT29 colon. The growth in the assay with SNB-75 CNS was 66.3%; in the assay on SNB-19 CNS, 70.5%; in the assay with U251 CNS, 79.3%; with PC-3 prostate it was 29.6%; in the assay on SK-MEL-5 melanoma, 60.5%; with UACC-62 melanoma it was 44%. Further, the growth in the assay on SK-MEL-28 melanoma was 81.4%.

On to `C=CC[N+](C)(C)CCn1c2ccccc2c2nc3cc(C)c(C)cc3nc21`, for which the growth is 105% with DU-145 prostate; 75.7% in the assay with K-562 leukemia; 57.1% in the assay with MALME-3M melanoma; 105% with MDA-MB-231 breast; 89.2% in the assay with RXF 393 renal; 56.1% with SF-268 CNS. In addition, the growth in the assay on SF-295 CNS is 99.6%; in the assay on SF-539 CNS it was 56.8%; with UACC-257 melanoma, 86%; in the assay on M14 melanoma, 96.2%; in the assay with HCT-15 colon, 106%; in the assay with HT29 colon, 105%. The growth with SNB-75 CNS is 88.5%; in the assay with SNB-19 CNS, 19.2%; in the assay with U251 CNS it was 72.9%; with PC-3 prostate, 97.4%; with SK-MEL-5 melanoma it was 63.7%; in the assay on UACC-62 melanoma it was 97.1%. Moreover, the growth in the assay on SK-MEL-28 melanoma was 79.6%.

As to `CN(C)CCn1c2ccccc2c2nc3cc4ccccc4cc3nc21`, the growth was -30% (active) in the assay with DU-145 prostate; 2.68% (active) in the assay with K-562 leukemia; -87.3% (active) in the assay on MALME-3M melanoma; 9% (active) in the assay on MDA-MB-231 breast; -42.9% (active) with RXF 393 renal; 46.2% with SF-268 CNS. The growth is -67.6% (active) in the assay with SF-295 CNS; -72.2% (active) with SF-539 CNS; 18.1% in the assay with UACC-257 melanoma; -63.3% (active) with M14 melanoma; -35.8% (active) in the assay on HCT-15 colon; -50.4% (active) in the assay with HT29 colon. In addition, the growth in the assay on SNB-75 CNS is 43%; in the assay on SNB-19 CNS, 28.9%; with U251 CNS, -69.3% (active); in the assay with PC-3 prostate it was 3.43% (active); with SK-MEL-5 melanoma, 14.6%; in the assay with UACC-62 melanoma it was 57.2%. The growth in the assay with SK-MEL-28 melanoma is -80.1% (active).

For the compound `O=C(CN1C(=O)/C(=C/c2ccccc2Cl)SC1=S)N1CCOCC1`, the growth with DU-145 prostate is 78.1%; in the assay on K-562 leukemia it was 27%; with MALME-3M melanoma, 76.3%; in the assay on MDA-MB-231 breast it was 94.3%; in the assay on RXF 393 renal it was 77.4%; in the assay with SF-268 CNS it was 106%. The growth was 107% in the assay on SF-295 CNS; 91.7% in the assay with SF-539 CNS; 94.3% in the assay with UACC-257 melanoma; 85.3% in the assay with M14 melanoma; 45% with HCT-15 colon; 96.4% in the assay on HT29 colon. The growth is 109% in the assay with SNB-75 CNS; 92.4% with SNB-19 CNS; 93.4% with U251 CNS; 102% with PC-3 prostate; 98.9% in the assay with SK-MEL-5 melanoma; 83.2% in the assay with UACC-62 melanoma. Moreover, in the assay with SK-MEL-28 melanoma, the growth was 98.8%.

Take `O=C(COc1ccc(NC(=O)Nc2ccc(Cl)c(Cl)c2)cc1)N=Nc1c(O)[nH]c2ccc([N+](=O)[O-])cc12`: the growth in the assay with DU-145 prostate is 64.8%; in the assay with K-562 leukemia it was 25.1%; with MALME-3M melanoma, 77.9%; with MDA-MB-231 breast, 37%; with RXF 393 renal, 75.4%; in the assay on SF-268 CNS it was 84.3%. In addition, the growth with SF-295 CNS was 53.1%; with SF-539 CNS it was 1.4% (active); in the assay with UACC-257 melanoma, 67.6%; with M14 melanoma, 34.4%; with HCT-15 colon, 88.5%; with HT29 colon it was 81.6%. Besides, the growth with SNB-75 CNS was 66.2%; in the assay on SNB-19 CNS, 67%; in the assay on U251 CNS, 19.4%; in the assay on PC-3 prostate, 71.6%; in the assay with SK-MEL-5 melanoma it was 90.7%; with UACC-62 melanoma, 85.6%. Moreover, the growth in the assay on SK-MEL-28 melanoma is 57.6%.

As to `COc1cc(C2CC(c3cc(OC)c(OC)c(OC)c3)=NN2c2ccccc2)ccc1OCc1ccc(C)cc1` (configuration not stated), the growth in the assay with DU-145 prostate was 100%; in the assay with K-562 leukemia it was 92.8%; in the assay on MALME-3M melanoma, 95.3%; in the assay with MDA-MB-231 breast it was 102%; in the assay on RXF 393 renal, 101%; in the assay on SF-268 CNS, 87.6%. Further, the growth in the assay with SF-295 CNS is 108%; with SF-539 CNS, 95.7%; in the assay on UACC-257 melanoma it was 101%; in the assay with M14 melanoma, 97.8%; in the assay on HCT-15 colon, 86.2%; in the assay with HT29 colon, 85.7%. Also, the growth with SNB-75 CNS is 84.1%; with SNB-19 CNS, 91.7%; in the assay on U251 CNS it was 96.7%; in the assay with PC-3 prostate it was 92.9%; with SK-MEL-5 melanoma it was 92.3%; in the assay with UACC-62 melanoma, 78.8%. In addition, the growth in the assay with SK-MEL-28 melanoma was 103%.

On to `Nc1nc(C(F)(F)F)cs1`, for which the growth with DU-145 prostate was 109%; with K-562 leukemia, 99.9%; with MALME-3M melanoma, 103%; with MDA-MB-231 breast it was 117%; with RXF 393 renal, 112%; in the assay on SF-268 CNS, 99.3%. The growth was 103% in the assay with SF-295 CNS; 106% in the assay with SF-539 CNS; 104% in the assay with UACC-257 melanoma; 108% with M14 melanoma; 104% with HCT-15 colon; 112% in the assay on HT29 colon. Further, the growth in the assay on SNB-75 CNS was 91.7%; in the assay with SNB-19 CNS, 105%; in the assay on U251 CNS it was 103%; in the assay on PC-3 prostate it was 102%; in the assay with SK-MEL-5 melanoma, 104%; in the assay with UACC-62 melanoma it was 101%. Moreover, the growth in the assay on SK-MEL-28 melanoma was 110%.

With `COC(=O)C[C@](O)(CCCC(C)(C)O)C(=O)O[C@H]1C(OC)=C[C@@]23CCCN2CCc2cc4c(cc2[C@@H]13)OCO4`, the growth in the assay on DU-145 prostate was -11.7% (active); in the assay with K-562 leukemia it was 4.68% (active); with MALME-3M melanoma, -43.8% (active); in the assay on MDA-MB-231 breast, -20.4% (active); in the assay with RXF 393 renal, -31.8% (active); in the assay with SF-268 CNS, -6.53% (active). The growth with SF-295 CNS is -22.8% (active); with SF-539 CNS it was -50.8% (active); in the assay with UACC-257 melanoma it was -28.2% (active); in the assay with M14 melanoma it was -71.4% (active); in the assay with HCT-15 colon, 0.83% (active); in the assay on HT29 colon, -48.3% (active). Besides, the growth is -48.9% (active) with SNB-75 CNS; -26.8% (active) with SNB-19 CNS; -23.4% (active) in the assay with U251 CNS; -15.1% (active) with PC-3 prostate; -71.9% (active) in the assay on SK-MEL-5 melanoma; -18.5% (active) in the assay on UACC-62 melanoma. Besides, the growth in the assay on SK-MEL-28 melanoma was -35.4% (active).
